Experimental data as given in paper PMC7862700, “An all-to-all approach to the identification of sequence-specific readers for epigenetic DNA modifications on cytosine”.

target: T1, GABPA (Homo sapiens, UniProt Q06546 1-454); test: DAPPL (digital affinity profiling via proximity ligation, sequencing); 10 mM Tris-HCl pH 7.5, 50 mM NaCl, 1 mM DTT, 4% glycerol, room temperature, 30 min; GST-TFs on glutathione beads, 16-mer random dsDNA library, 0.1% formaldehyde crosslink after washing; high values mean tight binding; details: protein: recombinant; tags: N-terminal GST; dsDNA, one strand shown
T1 sequence: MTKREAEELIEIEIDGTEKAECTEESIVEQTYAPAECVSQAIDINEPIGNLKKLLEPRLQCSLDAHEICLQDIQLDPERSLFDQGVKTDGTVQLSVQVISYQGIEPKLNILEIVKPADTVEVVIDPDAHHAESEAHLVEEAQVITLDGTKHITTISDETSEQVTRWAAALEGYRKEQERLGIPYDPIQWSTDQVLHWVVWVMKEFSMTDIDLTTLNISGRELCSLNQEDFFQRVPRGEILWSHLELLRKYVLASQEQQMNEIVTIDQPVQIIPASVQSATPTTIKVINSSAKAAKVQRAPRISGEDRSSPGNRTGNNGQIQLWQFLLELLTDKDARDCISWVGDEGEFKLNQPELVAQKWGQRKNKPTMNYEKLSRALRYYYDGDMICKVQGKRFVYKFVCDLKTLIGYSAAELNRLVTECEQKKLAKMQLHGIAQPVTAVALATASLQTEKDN
How it was run: (§1)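 Binding signal is defined as a hexamer's read frequency for one factor over its frequency for the tag-only sample. To obtain reads, GST-fused human transcription factors were expressed in yeast, captured on glutathione beads, barcoded with DNA and pooled with that sample. Pools met 200 nmole of a 16-mer random double-stranded DNA library in Tris/NaCl/DTT/glycerol buffer for 30 min at room temperature before washing, 0.1% formaldehyde crosslinking, proximity ligation (BsaI/T4 ligase, 1 h, 37 °C), PCR and Illumina NextSeq500 sequencing.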

Row | Sequence | binding signal
1 | AAAGCG | 1.03 fold enrichment (6-mer frequency, TF over GST control)
2 | ATGGTG | 1.1 fold enrichment (6-mer frequency, TF over GST control)
3 | TGCTGC | 1.16 fold enrichment (6-mer frequency, TF over GST control)
4 | CATCGC | 1.13 fold enrichment (6-mer frequency, TF over GST control)

target: T2, ERG (Homo sapiens, UniProt P11308 1-479); test: as above; details: protein: recombinant; tags: N-terminal GST; dsDNA, one strand shown
T2 sequence: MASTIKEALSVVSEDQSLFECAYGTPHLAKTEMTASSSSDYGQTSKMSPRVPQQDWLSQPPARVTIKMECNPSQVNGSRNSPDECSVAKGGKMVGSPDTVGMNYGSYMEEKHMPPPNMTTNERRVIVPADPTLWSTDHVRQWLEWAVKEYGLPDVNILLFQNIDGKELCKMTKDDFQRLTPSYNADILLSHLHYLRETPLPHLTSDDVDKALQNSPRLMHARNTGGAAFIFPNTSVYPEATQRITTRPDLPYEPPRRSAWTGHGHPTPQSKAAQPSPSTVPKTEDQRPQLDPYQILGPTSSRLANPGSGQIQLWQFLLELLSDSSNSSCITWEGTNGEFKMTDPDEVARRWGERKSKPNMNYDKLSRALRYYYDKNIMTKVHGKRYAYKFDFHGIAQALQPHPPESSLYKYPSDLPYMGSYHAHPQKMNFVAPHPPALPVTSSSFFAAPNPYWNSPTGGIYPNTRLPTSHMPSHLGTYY
How it was run: as §1

Row | Sequence | binding signal
5 | GTCTAC | 1.05 fold enrichment (6-mer frequency, TF over GST control)
6 | GCCCCA | 1.1 fold enrichment (6-mer frequency, TF over GST control)
7 | CGCCCG | 1.14 fold enrichment (6-mer frequency, TF over GST control)
8 | TGGTGC | 1.16 fold enrichment (6-mer frequency, TF over GST control)
9 | CATACG | 1.06 fold enrichment (6-mer frequency, TF over GST control)
10 | AAGGGT | 1 fold enrichment (6-mer frequency, TF over GST control)
11 | TTGCCG | 1.04 fold enrichment (6-mer frequency, TF over GST control)
12 | ACATGG | 1.16 fold enrichment (6-mer frequency, TF over GST control)
13 | GTTGAT | 1.08 fold enrichment (6-mer frequency, TF over GST control)
14 | ATGCCG | 1.12 fold enrichment (6-mer frequency, TF over GST control)
15 | CCGCTG | 1.05 fold enrichment (6-mer frequency, TF over GST control)
16 | ACCACC | 1.11 fold enrichment (6-mer frequency, TF over GST control)
17 | TGCCAA | 1.06 fold enrichment (6-mer frequency, TF over GST control)
18 | GTCCCA | 1.17 fold enrichment (6-mer frequency, TF over GST control)
19 | CCGATG | 1.06 fold enrichment (6-mer frequency, TF over GST control)
20 | CCATGC | 1.09 fold enrichment (6-mer frequency, TF over GST control)
21 | GCTGCC | 1.02 fold enrichment (6-mer frequency, TF over GST control)

Row | Sequence | binding signal
22 | TCAACA | 1.04 fold enrichment (6-mer frequency, TF over GST control)
23 | GTCTTG | 1.05 fold enrichment (6-mer frequency, TF over GST control)
24 | TGGACC | 1.04 fold enrichment (6-mer frequency, TF over GST control)
25 | GCCCAC | 1.06 fold enrichment (6-mer frequency, TF over GST control)
26 | CGGCCT | 1.17 fold enrichment (6-mer frequency, TF over GST control)
27 | GGTTTT | 1.1 fold enrichment (6-mer frequency, TF over GST control)
28 | CCACCT | 1.11 fold enrichment (6-mer frequency, TF over GST control)
29 | TTGGTC | 1.06 fold enrichment (6-mer frequency, TF over GST control)
30 | GGGTTC | 1.04 fold enrichment (6-mer frequency, TF over GST control)
31 | ACGTTG | 1.05 fold enrichment (6-mer frequency, TF over GST control)
32 | CCACAC | 1.07 fold enrichment (6-mer frequency, TF over GST control)
33 | TGGTCA | 1.06 fold enrichment (6-mer frequency, TF over GST control)
34 | AGCAAC | 1.06 fold enrichment (6-mer frequency, TF over GST control)
35 | AAAGCG | 1.09 fold enrichment (6-mer frequency, TF over GST control)
36 | ATGGTG | 1.19 fold enrichment (6-mer frequency, TF over GST control)
37 | CATCGC | 1.06 fold enrichment (6-mer frequency, TF over GST control)

target: ELF1 (Homo sapiens, UniProt P32519 1-619); test: as above; details: protein: recombinant; tags: N-terminal GST; dsDNA, one strand shown
Sequence (P32519 whole entry): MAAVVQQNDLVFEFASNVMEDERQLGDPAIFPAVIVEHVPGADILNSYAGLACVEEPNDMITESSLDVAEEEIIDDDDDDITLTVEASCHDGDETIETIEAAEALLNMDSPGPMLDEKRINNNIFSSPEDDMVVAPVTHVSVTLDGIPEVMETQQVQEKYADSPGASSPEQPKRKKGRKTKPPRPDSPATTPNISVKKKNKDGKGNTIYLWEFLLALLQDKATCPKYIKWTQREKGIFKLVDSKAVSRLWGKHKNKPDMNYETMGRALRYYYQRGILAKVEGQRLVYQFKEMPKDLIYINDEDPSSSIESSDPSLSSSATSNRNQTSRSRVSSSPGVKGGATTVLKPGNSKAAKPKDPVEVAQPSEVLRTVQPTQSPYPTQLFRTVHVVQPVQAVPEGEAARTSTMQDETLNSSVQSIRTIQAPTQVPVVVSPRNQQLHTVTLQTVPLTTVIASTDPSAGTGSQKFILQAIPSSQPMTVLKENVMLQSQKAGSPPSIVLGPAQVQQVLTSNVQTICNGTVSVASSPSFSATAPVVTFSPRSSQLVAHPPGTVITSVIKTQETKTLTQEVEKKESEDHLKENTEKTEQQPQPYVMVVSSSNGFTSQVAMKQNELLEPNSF
How it was run: as §1

Row | Sequence | binding signal
38 | GTCTAC | 1.05 fold enrichment (6-mer frequency, TF over GST control)
39 | GCCCCA | 1.05 fold enrichment (6-mer frequency, TF over GST control)
40 | CGCCCG | 1.18 fold enrichment (6-mer frequency, TF over GST control)
41 | AAGGCA | 1 fold enrichment (6-mer frequency, TF over GST control)
42 | CATACG | 1.08 fold enrichment (6-mer frequency, TF over GST control)
43 | AAGGGT | 1.01 fold enrichment (6-mer frequency, TF over GST control)
44 | TTGCCG | 1.03 fold enrichment (6-mer frequency, TF over GST control)
45 | ACATGG | 1.15 fold enrichment (6-mer frequency, TF over GST control)
46 | GTTGAT | 1.11 fold enrichment (6-mer frequency, TF over GST control)
47 | CATCCA | 1.02 fold enrichment (6-mer frequency, TF over GST control)
48 | ATGCCG | 1.09 fold enrichment (6-mer frequency, TF over GST control)
49 | CCGCTG | 1 fold enrichment (6-mer frequency, TF over GST control)
50 | ACCACC | 1.18 fold enrichment (6-mer frequency, TF over GST control)
51 | TGCCAA | 1.18 fold enrichment (6-mer frequency, TF over GST control)
52 | GTCCCA | 1.14 fold enrichment (6-mer frequency, TF over GST control)
53 | CCATGC | 1.13 fold enrichment (6-mer frequency, TF over GST control)
54 | GCTGCC | 1.03 fold enrichment (6-mer frequency, TF over GST control)

Row | Sequence | binding signal
55 | TCAACA | 1.03 fold enrichment (6-mer frequency, TF over GST control)
56 | GTCTTG | 1 fold enrichment (6-mer frequency, TF over GST control)
57 | ACCACA | 1.08 fold enrichment (6-mer frequency, TF over GST control)
58 | TGGACC | 1.06 fold enrichment (6-mer frequency, TF over GST control)
59 | GCCCAC | 1.1 fold enrichment (6-mer frequency, TF over GST control)
60 | CGGCCT | 1.1 fold enrichment (6-mer frequency, TF over GST control)
61 | GGTTTT | 1.11 fold enrichment (6-mer frequency, TF over GST control)
62 | CCACCT | 1.15 fold enrichment (6-mer frequency, TF over GST control)
63 | TTGGTC | 1.15 fold enrichment (6-mer frequency, TF over GST control)
64 | GGGTTC | 1.11 fold enrichment (6-mer frequency, TF over GST control)
65 | ACGTTG | 1.03 fold enrichment (6-mer frequency, TF over GST control)
66 | CCACAC | 1.12 fold enrichment (6-mer frequency, TF over GST control)
67 | AGCAAC | 1.08 fold enrichment (6-mer frequency, TF over GST control)
68 | AAAGCG | 1.06 fold enrichment (6-mer frequency, TF over GST control)
69 | ATGGTG | 1.13 fold enrichment (6-mer frequency, TF over GST control)
70 | TGCTGC | 1.21 fold enrichment (6-mer frequency, TF over GST control)
71 | CATCGC | 1.06 fold enrichment (6-mer frequency, TF over GST control)

target: T3, EHF (Homo sapiens, UniProt Q9NZC4 1-300); test: as above; details: protein: recombinant; tags: N-terminal GST; dsDNA, one strand shown
T3 sequence: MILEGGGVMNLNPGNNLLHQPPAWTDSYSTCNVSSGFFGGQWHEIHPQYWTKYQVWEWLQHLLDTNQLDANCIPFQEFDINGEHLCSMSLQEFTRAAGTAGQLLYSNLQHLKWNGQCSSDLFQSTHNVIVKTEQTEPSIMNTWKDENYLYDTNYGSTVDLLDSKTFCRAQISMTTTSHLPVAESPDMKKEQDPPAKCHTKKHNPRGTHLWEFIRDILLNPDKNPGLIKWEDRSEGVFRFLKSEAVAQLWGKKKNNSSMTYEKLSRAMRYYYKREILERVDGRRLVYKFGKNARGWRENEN
How it was run: as §1

Row | Sequence | binding signal
72 | GTCTAC | 1.16 fold enrichment (6-mer frequency, TF over GST control)
73 | CGCCCG | 1.11 fold enrichment (6-mer frequency, TF over GST control)
74 | AAGGCA | 1.09 fold enrichment (6-mer frequency, TF over GST control)
75 | TGGTGC | 1.15 fold enrichment (6-mer frequency, TF over GST control)
76 | CATACG | 1.07 fold enrichment (6-mer frequency, TF over GST control)
77 | AAGGGT | 1.01 fold enrichment (6-mer frequency, TF over GST control)
78 | TTGCCG | 1.19 fold enrichment (6-mer frequency, TF over GST control)
79 | ACATGG | 1.1 fold enrichment (6-mer frequency, TF over GST control)
80 | GTTGAT | 1.04 fold enrichment (6-mer frequency, TF over GST control)
81 | ATGCCG | 1.16 fold enrichment (6-mer frequency, TF over GST control)
82 | CCGCTG | 1.05 fold enrichment (6-mer frequency, TF over GST control)
83 | ACCACC | 1.15 fold enrichment (6-mer frequency, TF over GST control)
84 | TGCCAA | 1.09 fold enrichment (6-mer frequency, TF over GST control)
85 | GCGCGC | 1.06 fold enrichment (6-mer frequency, TF over GST control)
86 | GTCCCA | 1.1 fold enrichment (6-mer frequency, TF over GST control)
87 | CCGATG | 1.03 fold enrichment (6-mer frequency, TF over GST control)
88 | CCATGC | 1.15 fold enrichment (6-mer frequency, TF over GST control)
89 | GCTGCC | 1.24 fold enrichment (6-mer frequency, TF over GST control)

Row | Sequence | binding signal
90 | TCAACA | 1.05 fold enrichment (6-mer frequency, TF over GST control)
91 | GTCTTG | 1.09 fold enrichment (6-mer frequency, TF over GST control)
92 | ACCACA | 1.11 fold enrichment (6-mer frequency, TF over GST control)
93 | TGGACC | 1.1 fold enrichment (6-mer frequency, TF over GST control)
94 | GCCCAC | 1.13 fold enrichment (6-mer frequency, TF over GST control)
95 | CGGCCT | 1.08 fold enrichment (6-mer frequency, TF over GST control)
96 | GGTTTT | 1.08 fold enrichment (6-mer frequency, TF over GST control)
97 | CCACCT | 1.21 fold enrichment (6-mer frequency, TF over GST control)
98 | TTGGTC | 1.14 fold enrichment (6-mer frequency, TF over GST control)
99 | GGGTTC | 1.02 fold enrichment (6-mer frequency, TF over GST control)
100 | ACGTTG | 1.07 fold enrichment (6-mer frequency, TF over GST control)
101 | CCACAC | 1.12 fold enrichment (6-mer frequency, TF over GST control)
102 | TGGTCA | 1.01 fold enrichment (6-mer frequency, TF over GST control)
103 | AGCAAC | 1.15 fold enrichment (6-mer frequency, TF over GST control)
104 | AAAGCG | 1.1 fold enrichment (6-mer frequency, TF over GST control)
105 | ATGGTG | 1.17 fold enrichment (6-mer frequency, TF over GST control)
106 | TGCTGC | 1.3 fold enrichment (6-mer frequency, TF over GST control)
